Screens: PubChem BioAssay, several laboratories
The list is not random: actives were taken first. Their share in the collection is about 4%.
KCC2 mod: modulates chloride dependent transport by human KCC2. AID 1456. Q9H2X9. KCC2 cells, thallium flux FluoZin-2 fluorescence. B-score of Tl+ flux slope (higher = more flux/activation; lower = inhibition) at 10 µM. hit rate 2.2% among 190,000;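 active = thallium flux slope and its plate-corrected score both differing from the plate sample mean at a set confidence after two filtering rounds, in either direction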;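 note: slope of fluorescence scaled to starting intensity during 10 to 20 s after thallium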
Target sequence (Q9H2X9 whole entry, looked up): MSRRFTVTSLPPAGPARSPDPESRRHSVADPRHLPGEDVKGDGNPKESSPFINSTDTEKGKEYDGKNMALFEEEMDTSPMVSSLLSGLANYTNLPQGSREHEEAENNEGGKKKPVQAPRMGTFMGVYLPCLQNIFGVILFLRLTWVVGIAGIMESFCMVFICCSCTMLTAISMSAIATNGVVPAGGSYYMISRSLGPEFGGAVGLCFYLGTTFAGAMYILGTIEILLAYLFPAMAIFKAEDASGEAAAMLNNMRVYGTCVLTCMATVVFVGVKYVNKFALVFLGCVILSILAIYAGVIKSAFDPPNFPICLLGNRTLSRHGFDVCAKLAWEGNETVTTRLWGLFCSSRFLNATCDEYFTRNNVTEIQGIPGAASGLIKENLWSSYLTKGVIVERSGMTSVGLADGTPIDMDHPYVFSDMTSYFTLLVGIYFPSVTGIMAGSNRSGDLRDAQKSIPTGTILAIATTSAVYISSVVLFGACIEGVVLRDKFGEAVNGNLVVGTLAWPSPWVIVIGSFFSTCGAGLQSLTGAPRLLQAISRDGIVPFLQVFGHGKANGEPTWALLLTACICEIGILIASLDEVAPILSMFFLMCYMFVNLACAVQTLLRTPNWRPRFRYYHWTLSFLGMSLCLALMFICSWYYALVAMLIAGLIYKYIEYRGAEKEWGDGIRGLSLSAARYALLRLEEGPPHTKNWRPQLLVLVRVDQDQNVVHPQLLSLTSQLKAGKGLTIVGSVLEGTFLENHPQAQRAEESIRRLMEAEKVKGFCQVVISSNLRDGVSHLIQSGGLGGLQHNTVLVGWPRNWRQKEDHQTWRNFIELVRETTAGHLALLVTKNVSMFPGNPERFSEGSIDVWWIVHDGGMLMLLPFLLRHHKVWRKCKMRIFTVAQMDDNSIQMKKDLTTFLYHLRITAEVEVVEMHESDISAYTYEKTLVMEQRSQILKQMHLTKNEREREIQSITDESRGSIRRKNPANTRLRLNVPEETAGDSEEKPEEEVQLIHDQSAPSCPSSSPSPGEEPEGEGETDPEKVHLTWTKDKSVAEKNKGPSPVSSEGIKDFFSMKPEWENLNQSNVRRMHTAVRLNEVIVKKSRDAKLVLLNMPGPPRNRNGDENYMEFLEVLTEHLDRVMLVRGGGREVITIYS
ROMK mod: human ROMK K+ channel modulation, primary screen; Tet-inducible ROMK, thallium flux fluorescence; actives lie on both sides; B-score at 10 µM; hit rate 2% among 130,000; AID 1918;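 active = signal ratio slope over the read window, or its plate-corrected B-score, at least 3 SD from the plate mean, either direction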;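 note: B-score of the F/F0 ratio slope over 7 to 12 s after thallium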
Arbovirus anti: arbovirus infection inhibition; inhibition, % at 10 µM; hit rate 0.37% among 200,000; arbovirus infection cell-based antiviral screen; in the data active = inhibition above about 30%
Measles CPE: protection of cells from measles virus. protection (pct of control), % at 4 µM. Measles virus-infected cells, CPE protection, absorbance. hit rate 1.5% among 140,000; in the data active = protection mostly above about 24%, no sharp cut-off; inactive = mostly below about 26%
HSV augment: HSV replication enhancement. hit rate 0.005% among 220,000. AID 1956. maximum fold increase. HSV replication augmentation in cells, fold increase; in the data active = maximum fold increase above about 1.5; inconclusive = no clear call, values can overlap the other calls; tested in PC3 cells
ROMK hit retest: confirmation of human ROMK potassium channel modulators | normalized thallium flux (F/F0 slope) at 10 µM | hit rate 54% among 3,000 | shares compounds with ROMK mod | AID 1917 | ROMK thallium flux, fluorescence ratio; active compounds read low;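 active = Flux at 10 µM at least 3 SD below or above vehicle control mean in one or both replicates; inconclusive = no clear call, values can overlap the other calls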
Active calls of the source: *; i = inactive; ? = inconclusive; · = no result given.

SMILES | KCC2 mod | ROMK mod | Arbovirus anti | Measles CPE | HSV augment | ROMK hit retest
Cc1cc(C)nc(SCc2ccc(C(=O)N/N=C/c3ccccn3)cc2)n1 | -1.1 | -13* | 6 | · | i | 0.085
COc1ccccc1-c1nnc(SCC(=O)Nc2ccc(S(N)(=O)=O)cc2)n1N | 0.7 | -0.87 | · | · | i | ·
COc1ccc(C(=O)NC2CCN(C(=S)Nc3ccc(C)cc3)CC2)cc1 | -0.35 | 0.046 | 7 | · | i | ·
COC(=O)[C@H](CCSC)NC(=O)Nc1ccc(S(N)(=O)=O)cc1 | 1.5 | · | · | · | i | ·
COc1ccc(S(=O)(=O)N(C)C)cc1NC(=O)COC(=O)c1nc2nccc(C)n2n1 | 0.87 | · | · | · | i | 0.075
Cc1cc(C)n(-c2nc(NCCN(C)C)c3c4c(sc3n2)CCCC4)n1 | 1 | · | · | · | i | ?
CSC1=C(C#N)C(=O)NC(c2ccccc2O)S1 (stereo unspecified) | -2.6 | -4.2* | · | · | i | 0.059*
CN(C)CCCN(C(=O)COc1ccccc1)c1nc2c(F)cccc2s1 | -0.26 | -0.34 | 2 | · | i | ·
Cn1c(=O)c2[nH]c(-c3ccc(S(=O)(=O)O)cc3)nc2n(C)c1=O | · | · | · | · | i | ·
Cc1cc(C)n(-c2ccc(C(=O)OCC(=O)Nc3ccc(S(=O)(=O)N4CCCCC4)cc3)cc2)n1 | -0.17 | 2* | 9 | 12 | i | 0.078
Cc1ccccc1N1C(=S)NC2c3ccccc3OC1(C)C2C(=O)N(C)C (stereo unspecified) | 0.3 | -6.8* | 5 | · | i | 0.055*
O=C1CCCC2=C1C(c1ccncc1)c1c(nc(SCc3ccccc3Cl)[nH]c1=O)N2 (stereo unspecified) | 1.9 | · | 7 | 7 | i | ·
COCCN(C(=S)Nc1cc(C)cc(C)c1)C(C)c1ccco1 (stereo unspecified) | -1.6 | 1.9 | 1 | · | i | ·
CCOC(=O)c1cnc2ccc(OC)cc2c1NCCc1ccc(OC)c(OC)c1 | 0.52 | -4.1* | 1 | 4 | i | 0.055*
CCn1c(SC/C=C/c2ccccc2)nnc1-c1cccs1 | · | · | 1 | 3 | i | ·
Cc1ccc(S(=O)(=O)/N=C(/NC(=S)Nc2ccccc2)c2ccccc2)cc1 | 7.2 | 0.96 | -1 | 5 | i | ·
CCC(C)c1cc(S(=O)(=O)N2CCOCC2)ccc1OC (stereo unspecified) | -0.43 | -3.7* | 6 | 5 | i | ?
CCOC(=O)c1cnc2ccc(OCC)cc2c1NCc1cccnc1 | -2.1 | 3.7* | -18 | 11 | i | 0.089
Cc1ccc(OCCCCn2c(CO)nc3ccccc32)cc1 | -0.57 | · | 15 | · | · | ·
O=C(O)/C(=C\C(=O)c1ccccc1)Nc1ccccc1 | 0.85 | 0.36 | · | · | i | ·
COc1ccc(S(=O)(=O)Nc2ccc(F)c(F)c2)cc1Cl | 0.17 | -3.2* | -5 | 4 | i | 0.059*
CCOc1ccccc1C1C(C#N)=C(N)Oc2cc(N)ccc21 (stereo unspecified) | -0.86 | -4.2* | -8 | 34 | i | 0.053*
CC1=Nc2ccccc2/C1=C\c1sc(Nc2ccc(C)cc2)nc1O | -1 | 2* | -2 | 7 | i | 0.095
COc1ccc(C(C(=O)NCC2CCCO2)N(C(=O)CNC(=O)c2cccs2)c2ccc(C)cc2)cc1OC (stereo unspecified) | 1 | -0.24 | 5 | · | i | ·
CN(C)/C=C(/C(=O)c1ccc(Cl)cc1)S(=O)(=O)c1ccc(Cl)cc1 | -0.1 | · | 7 | 2 | · | 0.082
SMILES | KCC2 mod | ROMK mod | Arbovirus anti | Measles CPE | HSV augment | ROMK hit retest
COc1ccc(N2C(=O)[C@@H]3[C@H](C2=O)[C@H](C(C)=O)N2c4ccccc4C=C[C@@H]32)cc1 | -1 | · | · | · | i | ·
O=C(NCc1nnc(SCc2ccc(F)cc2)n1-c1ccccc1)C12CC3CC(CC(C3)C1)C2 | -2.3 | -2.5* | 0 | 6 | i | 0.056*
CCc1cc2cc3c(cc2nc1SCC(=O)Nc1cc(C)on1)OCO3 | 1.2 | · | -7 | 3 | i | 0.073
COc1cccc(/C=N/n2c(-c3n[nH]c4c3CCC4)n[nH]c2=S)c1OC | 0.26 | -1.2 | · | · | i | ·
O=C(NCCN1C(=O)S/C(=C\c2cccnc2)C1=O)C1=NN(c2ccccc2)C(=O)CC1 | 1.1 | -0.49 | -5 | · | i | ·
COCC(=O)N1CCN(c2nc3ccccc3o2)CC1 | 0.077 | 0.58 | -3 | · | i | ·
O=[N+]([O-])c1cccc(/C=C/c2nc3ccc([N+](=O)[O-])cc3[nH]2)c1 | -0.81 | -5.2* | -30 | 7 | i | 0.042*
COc1cccc(CN2CCNC(=O)C2CC(=O)NCCn2ccc3ccccc32)c1OC (stereo unspecified) | 0.48 | · | -3 | · | i | ·
OCCSc1ncnc2c1oc1ccccc12 | 0.29 | 0.2 | 7 | 14 | i | ·
COC(=O)CN1C(c2cccc(Cl)c2)=Nc2ccc(Cl)cc2C1c1ccccc1 (stereo unspecified) | -0.2 | · | -18 | 2 | i | 0.055*
COc1ccc(CN=Cc2c(O)[nH]c3ccccc23)cc1 | -0.5 | -0.3 | 20 | · | i | ·
O=C(NC1CCCC1)C(c1ccccc1)N(Cc1cccnc1)C(=O)Cc1cccs1 (stereo unspecified) | -0.054 | -0.5 | 3 | · | i | ·
CC(=O)c1ccc(NC2=C(N3CCOCC3)C(=O)c3ccccc3C2=O)cc1 | -0.35 | -0.16 | -5 | 22 | i | ·
Cc1ccc(-n2nnnc2SCC(=O)Nc2sc(C)c(C)c2C#N)cc1C | 1.4 | · | 0 | 6 | i | 0.073
O=C1CC(c2ccc(OCCCCCOc3ccc(C4CC(=O)NC4=O)cc3)cc2)C(=O)N1 (stereo unspecified) | -0.51 | -3.5* | 6 | · | i | 0.06*
Cc1ccc(S(=O)(=O)N2CCN(C(=O)c3ccccc3)CC2)c(C)c1NS(C)(=O)=O | 0.37 | 0.33 | 5 | · | i | ·
CCOC(=O)c1ccc2c(c1)n(CC)c(C)[n+]2CC | · | -0.075 | 2 | · | i | ·
Cc1c(NS(=O)(=O)c2ccc(Cl)c(C(=O)OCC(=O)NCc3ccco3)c2)c(=O)n(-c2ccccc2)n1C | -1 | -0.41 | 15 | · | i | ·
CC(Oc1c(Cl)cccc1Cl)C1=NCCN1 (stereo unspecified) | · | · | · | · | i | ·
CN1CCc2c(sc(/N=C/c3cc(C(C)(C)C)ccc3O)c2C#N)C1 | 0.29 | · | · | · | i | ·
COc1ccc(NC(=O)c2c(NC(=O)CCC(=O)O)sc(-c3ccccc3)c2C)cc1 | -0.88 | · | 3 | · | i | 0.08
CCOC(=O)c1ccc(NC(=S)NCCCN2CCOCC2)cc1 | 0.3 | -0.69 | 12 | · | i | ·
O=C1NN(c2ccccc2)C(=O)/C1=C\c1ccc(-c2cc([N+](=O)[O-])ccc2O)o1 | · | · | -34 | · | i | 0.054*
O=C(NC1CC(=O)c2sccc21)c1ccc(Cl)cc1Cl (stereo unspecified) | -0.43 | -0.48 | -6 | · | i | ·
COC(C[C@@H]1O[C@@H]1[C@@H](O)[C@@H](C)OCc1ccccc1)OC | 0.8 | · | · | · | i | ·
SMILES | KCC2 mod | ROMK mod | Arbovirus anti | Measles CPE | HSV augment | ROMK hit retest
O=C(C[n+]1cc2ccccc2c2ccccc21)c1ccccc1 | -0.31 | -3.8* | 1 | 13 | i | 0.057*
CCC1CCCCN1C(=O)c1cc(-c2ccc(Cl)c(Cl)c2)on1 (stereo unspecified) | 0.73 | 0.014 | 4 | 6 | i | ·
COc1ccccc1/C=C/C(=O)Nc1cccc(S(=O)(=O)NC2=NCCCCC2)c1 | -1.5 | -1.2 | -10 | · | i | ·
Cc1c(CN2CCC(CO)(Cc3ccccc3)CC2)c2ccccc2n1C | -0.18 | -2.4* | -26 | · | i | 0.06*
O=C(NNC1=C(C(=O)C(F)(F)F)CCC1)c1cccc(Cl)c1 | · | 5.8* | -39 | 2 | ? | 0.089
CCOC(=O)c1c(NC(=O)CSc2ncnc3ccccc23)sc(C(C)=O)c1C | -1.1 | -2 | 3 | 4 | i | ·
